Laboratory results taken from the supplement of paper PMC9433436.
± gives the standard deviation of the averaged measurements. Over roughly 4,100 sequences, “relative kcat/Km (krel) vs genomic leader AAAGAU” has its median near 1.7; the highest 2% begin near 6.5. What follows is part of a selection rich in the highest values, with near analogues and random picks from the rest.

Target: T1, E. coli RNase P holoenzyme (M1 P RNA + rnpA protein) (UniProt P0A7Y8)
T1 sequence: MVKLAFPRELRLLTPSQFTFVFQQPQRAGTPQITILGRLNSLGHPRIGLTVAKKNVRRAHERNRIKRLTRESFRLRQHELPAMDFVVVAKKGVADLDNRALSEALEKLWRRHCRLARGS
Assay: relative kcat/Km (krel) vs genomic leader AAAGAU (relative (reference leader = 1)); higher = faster RNase P cleavage
Method: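 HTS-Kin: a pool of ptRNA-Met (21C construct) with all 4096 combinations of 5' leader nucleotides N(-6) to N(-1) was processed in vitro by E. coli RNase P (P RNA + rnpA/C5 protein) under multiple-turnover conditions at 37 C, pH 8, 17.5 mM MgCl2. Residual substrate was Illumina-sequenced at several fractions reacted, and relative kcat/Km (krel) was computed by internal competition kinetics, calibrated to the genomic leader (AAAGAU = 1). The listed hexamer is the varied N(-6)..N(-1) leader (DNA letters), and it sits between a fixed 5' stem-loop flank (GCAUGCACGAAAGUGCGUGCUAUGAA) and the mature tRNA-Met starting GGCUACGUAGCUCAGUUGG. Two technical replicates are averaged.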

[1] = fraction of substrate reacted: ~9-10% (9.79% repeat 1, 9.1% repeat 2)
[2] = fraction of substrate reacted: ~13-16% (15.68% repeat 1, 13.17% repeat 2)
[3] = fraction of substrate reacted: ~26-29% (28.66% repeat 1, 26.4% repeat 2)

| Sequence | relative kcat/Km [1] | relative kcat/Km [2] | relative kcat/Km [3] |
| --- | --- | --- | --- |
| GACGCG |  | 0.59 ± 0.14 | 2.38 ± 0.093 |
| CTCCTC | 3 ± 1.3 | 3.49 ± 0.19 | 4.95 ± 1.7 |
| TTCCGT |  | 2.19 ± 1.9 | 2.5 ± 1.8 |
| ATCTAG | 2.49 ± 0.96 | 3.16 ± 1 | 5.72 ± 2.4 |
| CGCCGC | 2.62 ± 0.84 | 3.479 ± 0.016 | 4.99 ± 2 |
| ATGCCG |  |  | 0.567 ± 0.043 |
| GCGAAT | 0.964 ± 0.25 | 1.54 ± 0.49 | 2.09 ± 0.45 |
| GGAAGA | 2.26 ± 0.31 | 2.24 ± 0.41 | 3.83 ± 0.61 |
| CACCGA | 3.39 ± 1.4 | 3.9 ± 0.93 | 6.22 ± 2.1 |
| CAAAAA | 1.14 ± 0.13 | 0.985 ± 0.72 | 2.42 ± 0.98 |
| CACAAG | 1.66 ± 0.94 | 1.78 ± 0.81 | 3.72 ± 0.99 |
| TTATAA | 3.65 ± 1.4 | 4.53 ± 0.46 | 6.51 ± 2.4 |
| TTAATA | 1.94 ± 0.59 | 2.09 ± 0.08 | 2.85 ± 1 |
| GTCGAC | 3.76 ± 0.29 | 5.92 ± 1.9 | 9.01 ± 3.7 |
| CTCCTT | 3.67 ± 1.4 | 4.28 ± 0.77 | 6.06 ± 2.3 |
| GCCATC | 2.88 ± 0.72 | 3.43 ± 1.3 | 4.62 ± 1.3 |
| TACGCA | 2.71 ± 1.7 | 4.27 ± 0.58 | 6.64 ± 3.4 |
| TATTAG | 2.38 ± 2.3 | 2.95 ± 0.03 | 4.43 ± 1.4 |
| GTATAG |  | 1.79 ± 0.37 | 3.69 ± 0.99 |
| CTCATT | 3.69 ± 1.4 | 5.23 ± 0.62 | 7.36 ± 3 |
| GCCGAA | 3.56 ± 1.2 | 4.16 ± 0.78 | 6.35 ± 2.4 |
| GAAGAA | 2.23 ± 0.43 | 2.71 ± 0.3 | 2.76 ± 0.48 |

| Sequence | relative kcat/Km [1] | relative kcat/Km [2] | relative kcat/Km [3] |
| --- | --- | --- | --- |
| CTCGAA | 4.31 ± 0.54 | 6.4 ± 1.7 | 8.12 ± 3.5 |
| TGTCAG |  | 1.4 ± 0.17 | 3.3 ± 0.62 |
| ATTCTA | 2.57 ± 2.1 | 2.17 ± 0.23 | 2.44 ± 0.73 |
| GGGCAT | 1.03 ± 0.31 | 1.51 ± 0.12 | 2.18 ± 0.97 |
| GTCGTC | 3.09 ± 1.7 | 2.79 ± 0.12 | 4.02 ± 1.6 |
| ACTCGT |  |  | 2.02 ± 1.7 |
| CTCTGG | 0.652 ± 0.17 |  | 1.31 ± 0.49 |
| TCCTGA | 3.23 ± 0.83 | 4.19 ± 0.42 | 6.6 ± 2.5 |
| GCCCGG | 0.406 ± 0.099 |  | 0.437 ± 0.31 |
| ATATAC | 3.5 ± 2.1 | 3.99 ± 0.01 | 6.02 ± 2.1 |
| GCGTAC | 2.64 ± 0.68 | 1.98 ± 0.25 | 3.77 ± 1.5 |
| TATTGG | 0.568 ± 0.24 |  | 1.46 ± 0.98 |
| TCATAC | 4.3 ± 0.51 | 5.72 ± 0.91 | 7.38 ± 3 |
| TAATTC | 2.12 ± 1.6 | 2.45 ± 0.42 | 3.22 ± 0.89 |
| AGTTCA | 2.22 ± 0.21 | 2.82 ± 0.86 | 4.24 ± 1.9 |
| GTCGCA | 4.66 ± 1.2 | 5.5 ± 1.6 | 7.77 ± 3.1 |
| CTACAC | 2.87 ± 1.7 | 3 ± 0.59 | 4.74 ± 1.4 |
| TTGTAC | 3.78 ± 0.42 | 4.71 ± 1.3 | 7.05 ± 2.9 |
| CTCGCC | 4.36 ± 1.6 | 5.23 ± 1.7 | 7.26 ± 2.8 |
| GCACGC |  |  | 1.29 ± 1.2 |
| GTTTAA | 3.62 ± 0.62 | 4.49 ± 0.5 | 6.31 ± 3 |
| CGAAGA | 1.79 ± 0.84 | 2.39 ± 1 | 3.52 ± 0.96 |

| Sequence | relative kcat/Km [1] | relative kcat/Km [2] | relative kcat/Km [3] |
| --- | --- | --- | --- |
| ATGTAC | 3.03 ± 0.37 | 3.81 ± 0.94 | 5.39 ± 2.7 |
| TCATCT | 2.18 ± 1.2 | 2.78 ± 0.36 | 4.09 ± 1 |
| GGTTAA | 0.853 ± 0.094 | 1.16 ± 0.33 | 1.35 ± 0.6 |
| CTCATC | 3.63 ± 1 | 4.57 ± 0.43 | 6.8 ± 2.4 |
| TACTAA | 5.23 ± 2.7 | 6.48 ± 0.54 | 8.92 ± 3.4 |
| CAGGGA |  | 0.949 ± 0.58 | 1.06 ± 1 |
| TCTACA | 1.43 ± 0.68 | 1.87 ± 0.44 | 2.46 ± 1.1 |
| CCTTCC | 1.62 ± 0.022 | 1.51 ± 1.3 | 2.47 ± 0.27 |
| GCAATG |  |  | 1.35 ± 0.34 |
| CCCTAT | 3.137 ± 0.006 | 5.47 ± 1.1 | 7.09 ± 3.1 |
| CGCTAC | 3.79 ± 0.67 | 4.78 ± 2.6 | 6.76 ± 2.8 |
| TTAGAT | 1.88 ± 0.57 | 2.14 ± 0.17 | 2.8 ± 1.2 |
| CGTCAA | 1.61 ± 0.25 | 3.42 ± 0.92 | 5.08 ± 1.4 |
| TCCTTC | 3.75 ± 1.2 | 4.99 ± 0.72 | 6.44 ± 2.3 |
| AACGAA | 2.84 ± 0.7 | 3.68 ± 0.69 | 5.36 ± 1.9 |
| CGTTAA | 3.62 ± 0.3 | 5.04 ± 1.6 | 7.04 ± 2.8 |
| ATCCCC | 2.42 ± 0.41 | 3.13 ± 0.35 | 4.59 ± 2.2 |
| TCCCAA | 4.73 ± 3.1 | 4.63 ± 0.2 | 6.94 ± 2.3 |
| ATCCTA | 3.22 ± 1.7 | 3.39 ± 0.28 | 4.55 ± 1.7 |
| TGCCGA | 2.99 ± 0.37 | 2.99 ± 1.4 | 4.69 ± 1.9 |
| CCCAAT | 2.73 ± 0.86 | 3.48 ± 0.28 | 5.27 ± 1.6 |
| TTCGAG |  | 1.96 ± 0.07 | 4.8 ± 1 |

| Sequence | relative kcat/Km [1] | relative kcat/Km [2] | relative kcat/Km [3] |
| --- | --- | --- | --- |
| GGATAC | 1.9 ± 1.2 | 1.76 ± 0.55 | 3.05 ± 0.7 |
| CAGCGC | 1.95 ± 0.83 | 1.4 ± 0.14 | 2.09 ± 0.64 |
| TATCGA | 3.95 ± 1.2 | 4.7 ± 0.84 | 6.39 ± 2.6 |
| CAATAT | 3.27 ± 0.33 | 4.46 ± 0.96 | 6.37 ± 3 |
| AGTCGG |  | 0.482 ± 0.36 | 1.03 ± 0.14 |
| AGTGAA | 2.54 ± 0.25 | 2.23 ± 0.96 | 3.35 ± 1.5 |
| CCTGGT |  |  | 2.47 ± 0.83 |
| GTCAGA | 3.33 ± 0.28 | 5.57 ± 1.1 | 9.06 ± 3.4 |
| ATCGGA | 0.168 ± 0.15 | 0.728 ± 0.66 | 1.28 ± 1.1 |
| TTCTCA | 4.88 ± 2.1 | 5.74 ± 0.87 | 8.21 ± 3.6 |
| AACCCG |  |  | 0.785 ± 0.38 |
| CTTCAA | 3.2 ± 2.3 | 3.11 ± 0.12 | 3.96 ± 1.1 |
| CTTAGC | 2.96 ± 1.3 | 3.29 ± 1.3 | 3.62 ± 0.95 |
| TGTTCT | 1.986 ± 0.0021 | 2.58 ± 0.73 | 4.41 ± 1.8 |
| CCTAGA | 3.14 ± 2.6 | 2.71 ± 0.26 | 3.57 ± 0.52 |
| CACTGA | 2.94 ± 1.2 | 3.71 ± 0.65 | 5.8 ± 1.7 |
| GTCGAA | 4.23 ± 1.8 | 5.6 ± 0.65 | 8.71 ± 2.8 |
| TCGGGC |  |  | 1.18 ± 0.74 |
| TGATTC | 1.39 ± 0.61 | 2.97 ± 1.2 | 3.89 ± 1.8 |
| CGGTCC |  |  | 0.889 ± 0.14 |
| TATGGT |  |  | 1.77 ± 1.3 |
| AGAGGG |  |  | 0.989 ± 0.85 |

| Sequence | relative kcat/Km [1] | relative kcat/Km [2] | relative kcat/Km [3] |
| --- | --- | --- | --- |
| GCCTGG |  |  | 0.776 ± 0.2 |
| CTCCCC | 2.43 ± 0.053 | 3.34 ± 1 | 4.73 ± 2.2 |
| GTCTGG |  | 0.567 ± 0.54 | 0.916 ± 0.067 |
| CTCCAC | 4.55 ± 1.9 | 5.88 ± 1.5 | 7.81 ± 3.1 |
| GTATAT | 3.56 ± 1.5 | 4.99 ± 0.35 | 7.89 ± 3.5 |
| GAGCAG |  | 0.164 ± 0.047 | 1.27 ± 0.062 |
| GGCGAT | 1.24 ± 0.38 | 1.52 ± 0.5 | 2.32 ± 0.83 |
| AACGTG |  |  | 0.741 ± 0.57 |
| AACCGA | 2.67 ± 0.52 | 3.23 ± 0.34 | 4.66 ± 1.2 |
| GAAACG |  |  | 0.784 ± 0.096 |
| TATCAT | 4.22 ± 1.9 | 5.02 ± 0.57 | 7.37 ± 3.5 |
| GGCAAA | 2.21 ± 1 | 3.13 ± 0.17 | 3.46 ± 0.93 |
| CTCTGA | 4.13 ± 2 | 4.61 ± 0.58 | 6.63 ± 1.7 |
| TGCAAT | 0.917 ± 0.7 | 1.18 ± 0.72 | 1.9 ± 0.94 |
| ATCGCA | 3.36 ± 1 | 4.58 ± 0.2 | 6.35 ± 2.8 |
| GACTGT | 0.875 ± 0.79 | 1.18 ± 0.32 | 1.09 ± 0.23 |
| CTACGT | 0.396 ± 0.012 | 0.978 ± 0.12 | 1.13 ± 1.1 |
| ACGCAC | 1.83 ± 0.3 | 2.12 ± 0.95 | 3.59 ± 1.2 |
